Screening results from PubChem.
A selection: hits, their analogues and other compounds. The true share with any hit is near 19%.
Shiga toxin inh: Shiga toxin inhibition; Vero cells, Shiga toxin protein synthesis inhibition reporter; inhibition, % at 38.7 µM; actives 9.2% (n = 290,000); in the data active = inhibition mostly above about 28%, no sharp cut-off; inactive = mostly below about 43%; also: 0% is about no effect
CHX counter: counter-screen hit for Shiga toxin inhibitors, cycloheximide. cell reporter, cycloheximide protein synthesis inhibition counterscreen. actives 12% (n = 300,000). max response, %; in the data active = max response mostly above about 13%, no sharp cut-off; inactive = mostly below about 14%; also: read at 38.3 µM for the half of the compounds with a filed dose; 0% is about no effect
Pf growth 48h: P. falciparum growth inhibition at 48 hours (one generation); Potency, µM (top dose mostly 28.7 µM), without a hit: at the top dose activity change, negative = inhibition, usual class: inhibitors; actives 5.9% (n = 310,000); P. falciparum luciferase growth in erythrocytes, 48 h; also: potency is read from the fitted curve at half-maximal effect; % is scaled to controls: 0 for no effect and ±100 for the full control effect
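Erythrocytes infected with P. falciparum carrying an integrated firefly luciferase reporter (2% hematocrit, 0.1% parasitemia final) were exposed to compounds in RPMI 1640 with 0.5% Albumax at 37 C, 5% CO2. Growth inhibition was scored as reduced luminescence.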
LASV entry inh: inhibitors of Lassa virus binding or cell entry. Lassa virus pseudotype entry inhibition, cell reporter. Potency, µM (top dose mostly 37.9 µM), inactives show at the highest dose activity change, negative = inhibition, usual class: inhibitors. actives 1.2% (n = 300,000). AID 540256; calls by dose curve; tested in HEK293 cells; also: potency is read from the fitted curve at half-maximal effect; % is scaled to controls: 0 for no effect and ±100 for the full control effect; nearly all actives have a fitted effect of over 50% in size
MARV entry inh: blocks Marburg virus binding to or entry into cells. Marburg virus pseudotyped entry inhibition, cell reporter. Potency, µM (titrated, usually from 37.8 µM), for the others: top-dose activity change, negative = inhibition, actives largely listed as inhibitors. actives 1.8% (n = 300,000). AID 540276; calls by dose curve; tested in HEK293 cells; also: potency is read from the fitted curve at half-maximal effect; % is scaled to controls: 0 for no effect and ±100 for the full control effect
Pf growth 96h: P. falciparum growth inhibition at 96 hours; P. falciparum luciferase reporter growth, 96 h; Potency, µM (highest dose often 28.7 µM), for the others: at the top dose activity change, negative = inhibition, most hits filed as inhibitors; actives 6.9% (n = 320,000); AID 504834; also: potency is read from the fitted curve at half-maximal effect; % is scaled to controls: 0 for no effect and ±100 for the full control effect
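Plates of compound plus infected erythrocytes (2% hematocrit, 0.05% parasitemia final) incubate 96 hours, 37 C, 5% CO2. Detection reagent added; reduced luminescence from the parasites' luciferase reporter flags inhibition.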
Starred values were filed as active, the others as inactive; i = inactive; ? = inconclusive; / = no result shown; [ ] = dose if it differs, or a comment. Unless noted, calls follow the shape of the dose curve; as a rule, active = well fitted inhibition curve with a large enough effect; inconclusive = small, poorly fitted or top-dose-only effect, or another doubt; inactive = no such curve, though single readings can be large or run the other way.

SMILES	Shiga toxin inh	CHX counter	Pf growth 48h	LASV entry inh	MARV entry inh	Pf growth 96h
CCOC(=O)C(=O)c1c(C)cc2ccccn12	47*	23*	64%	1%	15%	-30%[5.75 µM]
O=C(Nc1ccccc1)N(CCCN1CCOCC1)Cc1cc2cc3c(cc2[nH]c1=O)OCCO3	-3	-1	13µM*	-13%	-21%	-20%
O=C(Nc1ccc(N2CCOCC2)c(Cl)c1)c1ccc(Br)o1	110*	79*	?	?	-10%	19%
CCCNc1nc2ccccc2n2c(C)nnc12	-9	-1	8%	-1%	-9%	9.3µM*
Cc1nc(-c2ccccc2)nc2[nH]c(C(C)C)cc(=O)c12	-4	-3	-27%	-2%	-23%	5%
COc1ccc(-c2[nH]ncc2CNCCn2cccn2)c(F)c1	32	-2	47%	/	/	13µM*
COC(=O)C1CCN(C(=O)CSc2nc3ccc(OC)cc3[nH]2)CC1	-9	4	9%	/	1%[46.1 µM]	7%
Cn1c(=O)c2c(nc(NC3CCCCC3)n2CC(=O)C23CC4CC(CC(C4)C2)C3)n(C)c1=O	27	11	?	?	8%[46.1 µM]	-25%
O=C(NC1CCSC1=O)c1cccc(Cl)c1 (stereo unspecified)	-2	-2	4%	18%[46.1 µM]	-28%[46.1 µM]	42%[5.75 µM]
Oc1cc(Cc2ccccc2)cnc1CN1CCCCC1	18	7	0.93µM*	7%	?	-25%
O=[N+]([O-])c1cccc(-c2noc(-c3cccs3)n2)c1	78*	34*	227%	/	/	i
O=C(Cc1ccc2cccnc2c1)c1ccc(O)cc1O	34*	29*	/	5%	-1%	/
O=C(Nc1ccc2oc(-c3ccccc3)nc2c1)c1cccnc1	54*	39*	24%	-11%	-9%	-14%
O=C(NCC(=O)N(CC1CCCO1)C1(C(=O)NC2CCCCC2)CCCCC1)c1ccccc1 (stereo unspecified)	-12	-6	/	2%	-19%	?
CC(C)(C)c1ccc(/C=N/NC(=O)C2CCCC2)cc1	133*	51*	-23%	/	/	?
CC#CCCCC(=O)Nc1cc(OC)nc(OC)n1	6	-1	36%	17%	-7%	/
Cn1c(SCc2ccccc2F)nnc1-c1ccccn1	109*	44*	275%	/	/	11%
COCCn1c(SCC(=O)N2CC(=O)Nc3ccccc32)nc2ccccc2c1=O	24	5	?	?	-7%	?
O=C(Cn1cc(C(=O)c2ccco2)c2ccccc21)NCc1ccco1	20	18	-10%	5%	22%	3%
CCOc1ccccc1Oc1ncnc2c1oc1ccccc12	/	/	/	-6%[46.1 µM]	/	/
CCC1CCCCN1C(=O)CN1C(=O)c2ccccc2S1(=O)=O (stereo unspecified)	/	/	?	?	-2%[46.1 µM]	9%
Cn1c(-c2ccsc2)c(-c2cccs2)c2cc(-c3ccc4[nH]ccc4c3)ccc21	/	/	5.2µM*	/	/	5.9µM*
CCOC(=O)C1C(=O)C=C(C)C(C(=O)OCC)C1c1ccc(OC)cc1 (stereo unspecified)	-6	-2	?	14%	-4%	-1%[5.75 µM]
Cc1ccc(-c2nc(NC(=O)CSc3ncn[nH]3)ns2)cc1	59*	16*	20%	/	/	15%
Cc1cc2ccccn2c1C(=O)c1ccc([N+](=O)[O-])o1	23	34*	-28%	?	?	?
SMILES	Shiga toxin inh	CHX counter	Pf growth 48h	LASV entry inh	MARV entry inh	Pf growth 96h
COc1cc2c(ccc3c4cc(OC)c(OC)cc4c[n+](C)c23)cc1O	/	/	/	-25%	?	/
Cc1c(CC(=O)NCCC(C)C)c(=O)oc2cc3c(cc12)CCC(C)(C)O3	-5	3	-6%	-12%[46.1 µM]	0%[46.1 µM]	0%
CC(C)(C)C1CCc2nc(NC(=O)COc3ccc(F)cc3)sc2C1 (stereo unspecified)	/	/	/	19%[46.1 µM]	?	/
Fc1ccc(-c2nc3nc4ccccc4nc3n2Cc2ccco2)cc1	125*	44*	-6%	-11%	-16%	102%
Cc1nc(-c2ccccn2)sc1C(=O)Nc1ccc(F)cc1F	59*	31*	5%	13%	?	?
Cc1c(C(=O)NCc2ccco2)oc2ccc(Br)cc12	/	/	3%	-8%	?	43%
Cc1ccc(OCCn2cc(/C=C3\C(=O)NN(c4ccccc4)C3=O)c3ccccc32)cc1	-8	-2	-8%	?	8%	?
CCOc1ccccc1NC(=O)c1nnn(-c2ccc3c(c2)OCCO3)c1N	64*	26*	30%	0%	?	?
CC(C)(C)c1[nH]nc2c1C(c1ccsc1)C(C#N)=C(N)O2 (stereo unspecified)	26	10	48%	/	/	-19%
COc1ccc(-c2c(S(=O)(=O)c3ccccc3)cnn2-c2ccccc2)cc1	-27	7	?	7%	-21%	6.6µM*
COc1ccc2cc3c(N)nn(C(=O)c4ccc(OC)c(OC)c4)c3nc2c1	/	/	-12%	19%[46.1 µM]	-12%[46.1 µM]	-1%
CCCCn1c(NCc2cc(Cl)ccc2O)nc2ccccc21	/	/	/	30%[46.1 µM]	/	/
NS(=O)(=O)c1ccc(CCNC(=O)c2ccc3c(c2)OCO3)cc1	-5	-4	24%	1%[46.1 µM]	-2%[46.1 µM]	?
CCSc1nnc(NC(=O)c2ccccc2)s1	76*	37*	88%	?	?	171%
O=C(Nc1nc2ccccc2s1)c1cccn(Cc2ccccc2)c1=O	/	/	/	16%[46.1 µM]	/	/
COc1cccc(C#Cc2c(C=O)n(C)c3ccccc23)c1	/	/	13µM*	/	/	?
COc1ccc(S(=O)(=O)N2CCC(C(=O)N[C@H](C(=O)N3CCCC3)C(C)C)CC2)cc1	-1	2	-10%	?	9%[46.1 µM]	?
O=C1CC(c2ccccc2)=Nc2ccccc2N1	13	10	/	5%	6%	42%
O=C(CSc1nnc(COc2ccccc2Cl)o1)Nc1ccccc1	/	/	-10%	/	/	-17%
COc1cccc(-c2nnc(NC(=O)c3ccc4ncsc4c3)o2)c1	13	1	?	1%	10µM*	13µM*
CCC(=O)Nc1cc2nn(-c3ccc(OC)cc3)nc2cc1C	90*	52*	406%	-27%	?	/
C=C[C@@H]1c2ccccc2N(S(=O)(=O)c2ccc(C)cc2)[C@H](c2ccccc2)C1(C#N)C#N	/	/	3.7µM*	/	/	?
O=C(C1CC1)N1N=C(c2ccc(Cl)cc2)CC1(O)C(F)(F)F (stereo unspecified)	3	1	-2%	/	/	32%
O=C(Cn1nnc(-c2ccccc2F)n1)NCCc1ccccc1	-21	-5	/	/	/	?
